Values without a mark were called inactive. For some of these results: Entries with a potency or affinity are not part of this list. Calls of active or inactive are those of the source. Unless noted, no rule for the calls is given here.
Columns and labels:
[1] = antimalarial activity against Dd2 strain (AID 2302;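 active = growth inhibition above 50% at the single 2 µM test dose, taken to imply half-maximal potency below 2 µM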;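 also: 0% = DMSO untreated growth and 100% = chloroquine plus artemisinin killed control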); details: P. falciparum Dd2 in RBCs, LDH growth readout, 72 h; at 2 µM; hits give high values
[2] = HepG2 cytotoxicity, primary screen, cytotoxicity control for P. falciparum antimalarial project, cell-based, ATP luminescence (AID 2303;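 active = inhibition above 50%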;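 also: 0% = DMSO wells and 100% = digitonin-killed cells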); details: HepG2 viability, 24-48 h, at 10 µM, hits give high values
[3] = biological target: L-lactate dehydrogenase (Plasmodium falciparum (isolate CDC / Honduras)) (UniProt Q27743); assay: PfLDH activity inhibition – cell lysate, 3D7 strain, counter-screen for P. falciparum growth inhibition project (AID 2304);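 also: 0% = vehicle and 100% = reference inhibitor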; details: P. falciparum 3D7 crude extract, LDH APAD/NBT absorbance; at 2 µM; hits give high values
Chain of L-lactate dehydrogenase (Plasmodium falciparum (isolate CDC / Honduras)) (Q27743 whole entry, looked up): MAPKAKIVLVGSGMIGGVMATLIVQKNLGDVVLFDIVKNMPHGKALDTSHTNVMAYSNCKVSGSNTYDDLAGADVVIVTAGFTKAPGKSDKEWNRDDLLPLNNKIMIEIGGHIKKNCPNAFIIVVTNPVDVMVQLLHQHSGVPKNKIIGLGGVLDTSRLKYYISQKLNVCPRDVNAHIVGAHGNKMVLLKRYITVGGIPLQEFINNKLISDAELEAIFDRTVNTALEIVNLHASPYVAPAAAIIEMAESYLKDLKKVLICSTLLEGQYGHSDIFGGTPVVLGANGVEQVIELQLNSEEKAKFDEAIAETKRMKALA

[4] = inhibition of 3D7 malaria parasite growth – strain 3D7 (AID 2306);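 also: 0% = DMSO wells and 100% = chloroquine plus artemisinin control wells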; details: P. falciparum 3D7 erythrocytic growth, LDH absorbance, 72 h; at 2 µM; hits give high values
[5] = biological target: Calcium-dependent protein kinase 1 (Plasmodium falciparum (isolate 3D7)) (UniProt P62344); assay: PfCDPK1 kinase inhibitors, biochemical, TCAMS library (AID 1159585; cut-off not given, nearly all actives have IC50 up to about 0.98 µM;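 also: inhibitors leave more ATP so luminescence rises with inhibition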); details: recombinant PfCDPK1, Kinase-Glo ATP depletion luminescence
Chain of Calcium-dependent protein kinase 1 (Plasmodium falciparum (isolate 3D7)) (P62344 whole entry, looked up): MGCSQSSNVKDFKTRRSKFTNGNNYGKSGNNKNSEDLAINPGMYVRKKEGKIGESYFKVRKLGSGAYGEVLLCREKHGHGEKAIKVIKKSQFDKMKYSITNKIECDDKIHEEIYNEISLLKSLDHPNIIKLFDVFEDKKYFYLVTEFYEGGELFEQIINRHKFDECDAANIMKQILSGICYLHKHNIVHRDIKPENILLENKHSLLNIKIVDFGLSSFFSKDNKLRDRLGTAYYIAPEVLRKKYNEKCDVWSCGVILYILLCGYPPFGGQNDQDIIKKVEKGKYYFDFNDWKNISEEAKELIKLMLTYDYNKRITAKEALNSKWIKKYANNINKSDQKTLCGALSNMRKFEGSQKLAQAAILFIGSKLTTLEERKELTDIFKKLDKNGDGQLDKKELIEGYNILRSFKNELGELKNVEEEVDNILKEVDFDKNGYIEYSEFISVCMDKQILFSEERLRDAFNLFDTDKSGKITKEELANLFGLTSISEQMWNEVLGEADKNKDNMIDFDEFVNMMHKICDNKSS

[6] = biological target: Plasmodium falciparum protein kinase 6 (PK6, PF3D7_1337100) (UniProt Q8IDW1); assay: PfPK6 kinase inhibitors, biochemical, TCAMS library (AID 1159586); details: recombinant PfPK6, Kinase-Glo ATP depletion luminescence
Chain of Plasmodium falciparum protein kinase 6 (PK6, PF3D7_1337100) (Q8IDW1 1-305): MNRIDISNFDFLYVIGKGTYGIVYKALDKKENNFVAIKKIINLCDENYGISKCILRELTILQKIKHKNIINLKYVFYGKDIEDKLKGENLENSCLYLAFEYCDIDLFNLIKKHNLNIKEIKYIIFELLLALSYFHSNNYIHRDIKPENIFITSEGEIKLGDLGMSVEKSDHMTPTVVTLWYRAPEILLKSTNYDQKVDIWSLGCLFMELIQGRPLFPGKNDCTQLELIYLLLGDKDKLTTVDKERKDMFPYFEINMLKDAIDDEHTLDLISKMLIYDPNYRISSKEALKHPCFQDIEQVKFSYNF

[7] = biological target: Protein kinase 7 (PK7), Plasmodium falciparum 3D7 (PF3D7_0213400) (UniProt Q7YTF7); assay: inhibition of Plasmodium PK7 catalytic activity – biochemical, TCAMS antimalarial set, Kinase-Glo luminescence (AID 1159587); details: recombinant PfPK7, Kinase-Glo ATP depletion luminescence
Chain of Protein kinase 7 (PK7), Plasmodium falciparum 3D7 (PF3D7_0213400) (Q7YTF7 1-343): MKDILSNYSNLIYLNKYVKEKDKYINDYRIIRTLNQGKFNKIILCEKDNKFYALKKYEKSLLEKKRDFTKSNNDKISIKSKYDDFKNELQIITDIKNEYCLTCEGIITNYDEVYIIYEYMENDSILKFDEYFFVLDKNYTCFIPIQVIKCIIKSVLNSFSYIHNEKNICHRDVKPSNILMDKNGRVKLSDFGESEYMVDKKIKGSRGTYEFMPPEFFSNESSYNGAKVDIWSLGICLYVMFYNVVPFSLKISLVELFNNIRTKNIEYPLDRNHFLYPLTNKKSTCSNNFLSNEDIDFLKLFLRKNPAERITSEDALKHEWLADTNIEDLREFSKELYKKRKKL

[8] = biological target: Calcium-dependent protein kinase 4 (Plasmodium falciparum (isolate 3D7)) (UniProt Q8IBS5); assay: PfCDPK4 kinase inhibitors, biochemical, TCAMS library (AID 1159588; cut-off not given, nearly all actives have IC50 up to about 0.91 µM); details: recombinant PfCDPK4, Kinase-Glo ATP depletion luminescence
Chain of Calcium-dependent protein kinase 4 (Plasmodium falciparum (isolate 3D7)) (Q8IBS5 whole entry, looked up): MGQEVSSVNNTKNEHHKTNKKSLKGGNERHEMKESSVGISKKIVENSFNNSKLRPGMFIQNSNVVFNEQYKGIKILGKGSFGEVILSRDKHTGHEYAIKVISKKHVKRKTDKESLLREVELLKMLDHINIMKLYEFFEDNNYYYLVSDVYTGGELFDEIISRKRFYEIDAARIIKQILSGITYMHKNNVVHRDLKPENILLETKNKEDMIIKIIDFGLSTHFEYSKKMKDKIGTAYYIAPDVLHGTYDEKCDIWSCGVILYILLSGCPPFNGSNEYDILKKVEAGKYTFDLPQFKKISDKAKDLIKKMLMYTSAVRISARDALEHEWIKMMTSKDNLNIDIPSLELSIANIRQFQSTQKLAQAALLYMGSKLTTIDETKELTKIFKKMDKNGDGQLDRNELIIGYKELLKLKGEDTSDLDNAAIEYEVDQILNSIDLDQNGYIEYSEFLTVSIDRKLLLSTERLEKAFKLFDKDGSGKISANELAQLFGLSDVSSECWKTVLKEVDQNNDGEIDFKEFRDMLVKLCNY

SMILES	growth inhibition [1]	inhibition [2]	inhibition [3] [%]	growth inhibition [4]	outcome [5]	outcome [6]	outcome [7]	outcome [8]
CCOc1cc(Cc2cnc(N)nc2N)cc(OC)c1OC	0%	-3%	-1	90% (active)	inactive	inactive	inactive	inactive
O=C(Nc1ccccc1)NC1CCN(CCC2(c3ccc(Cl)c(Cl)c3)COCN(C(=O)c3ccccc3)C2)C1 (stereo not drawn)	81% (active)	23%	3	92% (active)	inactive	inactive	inactive	inactive
Nc1cc(-c2ccc3ccccc3c2)nc2ccccc12	52% (active)	19%	-2	99% (active)	inactive	inactive	inactive	inactive
O=C(Nc1ccc(-c2ccccc2)c(OCCN2CCNCC2)c1)c1ccc(-c2ccc(Cl)cc2)cc1	31%	92% (active)	-8	96% (active)	inactive	inactive	inactive	inactive
NCc1ccc(CNCc2ccc(-c3ccc(-c4nc5ccc(C(F)(F)F)cc5[nH]4)s3)cc2)cc1	92% (active)	34%	-2	95% (active)	inactive	inactive	inactive	inactive
Oc1ccc(CCNCCCCCCNCCc2ccc(Cl)cc2)c(Cl)c1O	30%	23%	-7	100% (active)	inactive	inactive	inactive	inactive
CC(C)(C)C(=O)Nc1ccc(C(=O)Nc2cccc(-c3nc4ccccc4[nH]3)c2)cc1	62% (active)	56% (active)	1	96% (active)	inactive	inactive	inactive	inactive
COc1ccc(CCNCc2cc3c(C(C)(C)C)nn(-c4ccc(Cl)cc4)c3[nH]c2=O)cc1OC	99% (active)	13%	5	100% (active)	inactive	inactive	inactive	inactive
CC(C)C(=O)NC(Nc1ccc([N+](=O)[O-])cc1)C(Cl)(Cl)Cl (stereo not drawn)	84% (active)	7%	-6	97% (active)	inactive	inactive	inactive	inactive
CC(C)C[C@@H](/C=N/N1CC(=O)NC1=O)NC(=O)[C@H](CC(C)C)NC(=O)c1ccc(OCCN2CCOCC2)cc1	79% (active)	11%	1	94% (active)	inactive	inactive	inactive	inactive
Cc1cccc2[nH]c(-c3cccc(-c4cccc(NC(=O)c5cccnc5)c4)c3)nc12	56% (active)	28%	-5	101% (active)	inactive	inactive	inactive	inactive
Cc1ccc2c(NC(=O)Nc3ccc(N(C)C)cc3)cc(C)nc2c1	20%	-6%	0	98% (active)	inactive	inactive	inactive	inactive
O=C(Nc1ccc(-c2cccc(-c3nc4ccccc4[nH]3)c2)cc1)N[C@@H]1C[C@H]1c1ccccc1	6%	63% (active)	-2	84% (active)	inactive	inactive	inactive	inactive
CCN(CC)CC(O)CNc1c2ccc([N+](=O)[O-])cc2nc2cc(OC)c(OC)cc12 (stereo not drawn)	100% (active)	78% (active)	-4	100% (active)	inactive	inactive	inactive	inactive
CC(Cc1ccc(NC(=O)c2ccc(CNCCc3ccccc3)cc2)cc1)NCCc1cccc(Cl)c1 (stereo not drawn)	99% (active)	100% (active)	0	100% (active)	inactive	inactive	inactive	inactive
O=C(NC1CCN(CCN2CCC(c3ccccc3C(F)(F)F)CC2)CC1)c1ccc(-c2ccc(Cl)cc2)cc1	68% (active)	39%	4	101% (active)	inactive	inactive	inactive	inactive
C(=N\Nc1nccc2sc(-c3cccnc3)cc12)/c1cccnc1	54% (active)	5%	5	98% (active)	inactive	inactive	inactive	inactive
O=C(c1ccc(F)cc1)N1CCOC(CCN2CCC(c3ccccc3)CC2)(c2ccc(Cl)c(Cl)c2)C1 (stereo not drawn)	84% (active)	29%	-6	88% (active)	inactive	inactive	inactive	inactive
NC(=O)COc1c(C2CCN(CCCCNC(=O)c3ccc(-c4ccc(Cl)cc4)c(O)c3)CC2)ccc2c1CCCC2	72% (active)	97% (active)	4	101% (active)	inactive	inactive	inactive	inactive
CCNc1cc(C(=O)N[C@@H](Cc2ccccc2)[C@H](O)CNCc2cccc(OC)c2C)cc(N2CCCCS2(=O)=O)c1	98% (active)	8%	-1	97% (active)	inactive	inactive	inactive	inactive
CC(C)(C)c1ccc(NC(=O)Nc2ccc(Cn3ncc(N4CCCNCC4)c(Cl)c3=O)cc2)cc1	33%	-4%	-7	95% (active)	inactive	inactive	inactive	inactive

SMILES	growth inhibition [1]	inhibition [2]	inhibition [3] [%]	growth inhibition [4]	outcome [5]	outcome [6]	outcome [7]	outcome [8]
OC(CNCc1ccccc1OCc1ccccc1)c1cccc(I)c1 (stereo not drawn)	100% (active)	2%	-1	100% (active)	inactive	inactive	inactive	inactive
COc1ccc2nc(C)cc(Nc3ccc(Cl)cc3)c2c1	3%	10%	-2	89% (active)	inactive	inactive	inactive	inactive
COc1cc(NC2=NS(=O)(=O)c3cc(Cl)ccc3N2C)cc(OC)c1OC	100% (active)	-6%	-2	101% (active)	inactive	inactive	inactive	inactive
O=S(=O)(NCCN1CCCC1)c1ccc(-c2ccc(CNCc3ccccc3)cc2)cc1	28%	47%	5	99% (active)	inactive	inactive	inactive	inactive
Cc1ccccc1C1CCN(C2CCC(NC(=O)c3ccc(-c4ccccc4)s3)CC2)CC1 (stereo not drawn)	84% (active)	26%	0	101% (active)	inactive	inactive	inactive	inactive
COc1ccc(NC(=O)[C@H](CC(C)C)Nc2ccnc(NCCc3ccc(F)cc3)n2)cc1	22%	-6%	-2	86% (active)	inactive	inactive	inactive	inactive
Cn1cccc1C(=O)C(=O)Nc1cccc(-c2ccc(-c3nc4ccc(C(F)(F)F)cc4[nH]3)cc2)c1	27%	62% (active)	-7	94% (active)	inactive	inactive	inactive	inactive
CCC(CCON1C(N)=NC(N)=NC1(C)C)c1ccc(Cl)c(Cl)c1 (stereo not drawn)	98% (active)	68% (active)	-7	94% (active)	inactive	inactive	inactive	inactive
COc1cc2nc(N3CCC(CNC(=O)c4ccc(OC(F)(F)F)cc4)CC3)nc(N)c2cc1OC	98% (active)	16%	-3	100% (active)	inactive	inactive	inactive	inactive
COc1ccc(CNCc2ccccc2)cc1-c1ccc(OC)c(S(=O)(=O)NCCN2CCCC2)c1	55% (active)	14%	-5	100% (active)	inactive	inactive	inactive	inactive
O=C(/C=C/c1ccc(Cl)c(Cl)c1)N1CCC(CCN2CCC(c3c[nH]c4cc5c(cc34)OCO5)CC2)CC1	65% (active)	46%	-4	99% (active)	inactive	inactive	inactive	inactive
CCNc1cc(C(=O)N[C@@H](Cc2ccccc2)[C@H](O)CNC(C)Cc2cccc(Cl)c2)cc(N2CCCCS2(=O)=O)c1 (stereo partly drawn)	77% (active)	-6%	1	98% (active)	inactive	inactive	inactive	inactive
Cc1ccc2nc(C)cc(NN=Cc3cccc(F)c3)c2c1	99% (active)	6%	-1	99% (active)	inactive	inactive	inactive	inactive
CC(=O)c1ccc(-n2ccnc2)cc1	-1%	-4%	-3	92% (active)	inactive	inactive	inactive	inactive
Cc1cccc(Cl)c1S(=O)(=O)N1CCCCC(c2ccc(C(F)(F)F)cc2)=N1	100% (active)	5%	1	100% (active)	inactive	inactive	inactive	inactive
CCN(CC)S(=O)(=O)c1ccc(Cl)c(C(=O)Nc2ccc3nc(C)sc3c2)c1	94% (active)	9%	-4	96% (active)	inactive	inactive	inactive	inactive
Oc1ccc(Br)cc1C(O)CNCc1ccccc1OCc1ccccc1 (stereo not drawn)	100% (active)	25%	4	101% (active)	inactive	inactive	inactive	inactive
NC1=NC(C=Cc2ccccc2)N(OCCCCCCON2C(N)=NC(N)=NC2C=Cc2ccccc2)C(N)=N1 (stereo not drawn)	94% (active)	17%	3	97% (active)	inactive	inactive	inactive	inactive
CCOC(=O)N1CCN(CCCCNc2c3ccc(Cl)cc3nc3ccc(OC)cc23)CC1	98% (active)	25%	-5	104% (active)	inactive	inactive	inactive	inactive
Cc1cccc2[nH]c(-c3ccc(-c4ccc(CN5CCN(c6ccncc6)CC5)cc4)s3)nc12	98% (active)	85% (active)	2	102% (active)	inactive	inactive	inactive	inactive
